In all, about 320,000 compounds went through this assay and about 1,300 (0.41%) were called active. About 3% were inconclusive and are not listed. How the calls were made is not given here. Not all results are given here. Measured potencies and affinities stand elsewhere.
Assay: growth inhibition of non-replicating M. tuberculosis (AID 488890);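 further: plate controls were DMSO cells for no effect and high antibiotic wells for full effect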
Details: Mycobacterium tuberculosis non-replicating, at 25 µM, stronger effect = higher value

| Structure (SMILES) | inhibition |
| --- | --- |
| Cc1ccc(NC(=O)[C@H](C)NC(=O)C2CCN(C(=O)[C@@H](NC(=O)OC(C)(C)C)C(C)C)CC2)cc1 | -5.73% |
| CC(C)[C@H](NC(=O)c1ccco1)C(=O)OCC(=O)NC12CC3CC(CC(C3)C1)C2 | 16.5% |
| O=C(Nc1cccc(-n2cnnn2)c1)c1cnccc1Cl | -2.47% |
| O=C(NCc1ccccc1)c1ccc(CN2CCC(Cc3ccccc3)CC2)cc1 | 63.1% |
| CCCc1ccc2oc(C(=O)N3CCC(N4CCCC(O)C4)CC3)c(C)c2c1 (centres undefined) | 9.91% |
| O=C(NC1=NCCS1)c1cc(-c2ccccc2)nn1-c1ccccc1 | 12.3% |
| COc1cccc(/C=N/NC(=O)COc2cccc3cccnc23)c1O | 22.2% |
| CCOc1ccc(C(=O)Nc2cccc3cccnc23)cc1 | 39% |
| O=C(COc1cccc2cccnc12)N/N=C/c1ccccc1O | 21.3% |
| COc1ccc(C(=O)N/N=C/c2cccnc2)cc1 | -12.5% |
| O=C(O)c1ccc(N/N=C/c2cccc3cccnc23)cc1 | -19.9% |
| CCOc1ccccc1C(=O)N/N=C/c1cccc2cccnc12 | 78.1% |
| Cc1cccc2cc(/C=N/NC(=O)c3ccccc3O)c(Cl)nc12 | -1.47% |
| O=C(N/N=C/c1ccnc2ccccc12)c1ccccc1O | 24.1% |
| O=C(c1ccccc1)N1CCN(C(=S)NCc2ccco2)CC1 | -12.8% |
| Cc1cc(/C=N/O)c(C)n1-c1cccc(Cl)c1 | 5.04% |
| Nc1c(C(=O)Nc2ccc3c(c2)OCCO3)nnn1Cc1cccc(Br)c1 | 1.42% |
| CCOc1ccc(N=C2NC(=O)C(CC(=O)Nc3ccc(OC)cc3)S2)cc1 (centres undefined) | 23% |
| N#Cc1ccc(C23CC4(C2)[C@H](CN(Cc2ccc(-c5ccccc5)cc2)[C@@H]4c2ccccc2)C3c2ccccc2)cc1 (some centres undefined) | 34.9% |
| CCN(CC)C(=O)CSc1nc(OC)cc(=O)[nH]1 | -3.35% |
| COC(=O)C1=C(C(=O)OC)[C@@H]2N(Cc3ccccc3)c3ccccc3[C@@]23C[C@@H](CO)N(C(=O)NC2CCCC2)C3=N1 | 39.9% |
| Cc1ccc(S(=O)(=O)N2CCC(=O)N(CCOC(=O)NCc3ccccc3)CC2)cc1 | 16.1% |
| O=C(O)c1ccc(N2CC3CC(C2)c2cccc(=O)n2C3)c(NC(=S)Nc2ccc(Br)cc2)c1 (centres undefined) | 41.1% |

| Structure (SMILES) | inhibition |
| --- | --- |
| O=[N+]([O-])c1ccc(Nc2cccc(F)c2)nc1 | 16.5% |
| CC1=NN(C(=O)CCc2ccccc2O)C(O)(C(F)(F)F)C1 (centres undefined) | 74.8% |
| CC1=NN(C(=O)c2ccc(Cn3nc(C)cc3C)o2)C(O)(C(F)(F)F)C1 (centres undefined) | 24.9% |
| CC1=NN(C(=O)CCc2ccc3c(c2)OCO3)C(O)(C(F)(F)F)C1 (centres undefined) | -15.8% |
| O=C(c1ccco1)N1N=C(c2ccncc2)CC1(O)C(F)(F)F (centres undefined) | -9.67% |
| CC1=NN(C(=O)c2cccnc2)C(O)(C(F)(F)F)C1 (centres undefined) | -26.1% |
| COc1ccc(OCC(=O)N2N=C(C)CC2(O)C(F)(F)F)cc1 (centres undefined) | 75.8% |
| CC1=NN(C(=O)c2nn(C)cc2Br)C(O)(C(F)(F)F)C1 (centres undefined) | 8.53% |
| COc1ccc(CC(=O)N2N=C(C)CC2(O)C(F)(F)F)cc1 (centres undefined) | 72.4% |
| COC(=O)c1ccccc1NC(=O)COC(=O)/C=C/c1cccs1 | 18.2% |
| CC(C)c1ccc(C(O)Cc2nc3ccccc3n2C)cc1 (centres undefined) | 41.1% |
| OCCCc1nc2n(n1)C(c1cccs1)C=C(c1ccccc1)N2 (centres undefined) | 0.31% |
| CCOC(=O)c1cc([N+](=O)[O-])sc1N | 5.99% |
| CCn1c(C(=O)O)c(CC(=O)NC2CCCCCC2)c2ccccc21 | 24.3% |
| O=C(CSc1ncccn1)NC1CCCc2ccccc21 (centres undefined) | -8.14% |
| CC1=NN(C(=O)c2cccc(Cn3nc(C)c([N+](=O)[O-])c3C)c2)C(O)(C(F)(F)F)C1 (centres undefined) | 76.4% |
| COc1ccc(CC(=O)N2N=C(C)CC2(O)C(F)(F)F)cc1OC (centres undefined) | 45.4% |
| CC1=NN(C(=O)c2ccc(Cn3ccc([N+](=O)[O-])n3)cc2)C(O)(C(F)(F)F)C1 (centres undefined) | 75.5% |
| CC1=NN(C(=O)Cn2nc([N+](=O)[O-])cc2C)C(O)(C(F)(F)F)C1 (centres undefined) | 32.3% |
| CNC(=S)NNS(=O)(=O)c1ccc(OC)cc1OC | -11% |
| COc1cccc(N2CCN(CC(=O)Nc3nnc(-c4ccccc4)s3)CC2)c1 | 29.2% |
| O=C(CN1CCN(c2ccccc2)CC1)Nc1nccs1 | 5.49% |
| C=CCn1c(=S)[nH]c2cc(C(=O)Nc3ccc(OC)c(OC)c3)ccc2c1=O | -8.59% |

| Structure (SMILES) | inhibition |
| --- | --- |
| O=C(NCCc1ccc(F)cc1)c1cc2ccccc2oc1=O | 47.5% |
| COc1cccc2cc(C(=O)NCCc3c[nH]c4ccccc34)c(=O)oc12 | 61% |
| COC(=O)C1=CN(Cc2ccc(OC)cc2)C=C(C(=O)OC)C1c1cc(OC)c(OC)c(OC)c1 | 8.79% |
| CCCCCn1c(=O)c(C(=O)Nc2ccccn2)c(O)c2ccccc21 | 68.9% |
| CCCCn1c(=O)c(C(=O)Nc2ccccn2)c(O)c2ccccc21 | 27.8% |
| CCCCCn1c(=O)c(C(=O)Nc2cc(C)ccn2)c(O)c2ccccc21 | 17.3% |
| CCCCn1c(=O)c(C(=O)Nc2ccc(C)cn2)c(O)c2ccccc21 | 0.62% |
| COc1cccc(NC(=O)c2ccnc(N3CCC(C(=O)NCc4ccccc4OC)CC3)c2)c1 | -4.35% |
| CC(C)(C)C(=O)Nc1c2c(nn1-c1ccccc1)CSC2 | 35% |
| COc1ccc(OCC(=O)NNC(=O)c2cccnc2)cc1 | 3.8% |
| COc1cccc(N2CCN(C(=S)Nc3ccc(F)cc3)CC2)c1 | -4.62% |
| c1coc(Cn2c(-c3ccco3)nc3ccccc32)c1 | 6.77% |
| c1ccc(OCCn2c(-c3ccco3)nc3ccccc32)cc1 | 74.4% |
| C=CCSc1nnc2c(n1)OC(C)=Nc1ccc(Br)cc1-2 | 5.66% |
| Cc1cc(NC(=O)COC(=O)c2ccccc2S(=O)(=O)N(C)c2ccccc2)no1 | 9.17% |
| O=C(Nc1ccc2c(c1)CCC2)c1c(F)cccc1Cl | 1.55% |
| CC1(C(=O)OCC(=O)Nc2ccccc2)CC1(Cl)Cl (centres undefined) | 48.2% |
| O=C(COC(=O)Cc1ccccc1)Nc1nnc(-c2ccccc2)o1 | 10.8% |
| Cc1ccc(C)c(-c2nnc(NC(=O)Cc3ccccc3)o2)c1 | -18% |
| O=C(CCOc1ccccc1)Nc1nnc(-c2ccc3c(c2)OCCO3)o1 | -7.7% |
| CS(=O)(=O)c1ccccc1-c1nnc(NC(=O)COc2ccc(Cl)cc2)o1 | 21.8% |
| O=C(Nc1nnc(-c2ccncc2)o1)c1ccccc1F | 21.3% |
| O=C(COc1ccccc1)Nc1nnc(-c2ccco2)o1 | 19.2% |

Source: PubChem BioAssay AID488890 (Southern Research Specialized Biocontainment Screening …, 2010)
